# Bioassay records as filed in PubChem.
# Compounds with a hit are over-represented: about 9.2% of the library has one in this group of screens.
# ELG1 genotox = genotoxicity induction in ELG1-luciferase HEK293T cells; HEK293T ELG1-luciferase reporter, luminescence, 16 h; Potency, µM (doses to about 46 µM), for inactives: at the highest dose activity change, positive = activation, usual class: activators; 330,000 compounds, 1.3% hits; AID 504466; note: % of control where 0% means no effect; nearly all actives have a fitted effect of over 60% in size
#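 Screening used a luciferase reporter fused to human ELG1 in HEK293T cells. Luminescence was read on a CCD plate imager after 16 hr exposure and 30 min ONE-Glo incubation.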
# NPC1 promoter act = activates the NPC1 promoter. Huh7 NPC1 promoter luciferase reporter, 24 h. Potency, µM (series often up to 9.22 µM), without a hit: at the top dose activation, hits mostly activators. 320,000 compounds, 2.4% hits. AID 485313; note: % of control where 0% means no effect; nearly all actives have a fitted effect of over 60% in size
#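 NPC1 promoter–luciferase Huh7 cells; 24 h compound; luminescence.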
# ELG1 repair inh = inhibitors of ELG1-dependent DNA repair in HEK293T cells; AID 504467; Potency, µM (doses to about 46.1 µM), for inactives: at the highest dose activity change, negative = inhibition, hits mostly inhibitors; HEK293T ELG1-luciferase reporter, luminescence, 16 h; DNA damage induced by 5-fluorouridine; 330,000 compounds, 2.3% hits; note: % is set by controls: 0 for no effect and ±100 for the full control effect; nearly all actives have a fitted effect of over 55% in size
#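 5-Fluorouridine DNA damage + compound/DMSO, 2,000 cells/well, 16 h, 37 °C/5% CO2. ONE-Glo, 30 min RT, luminescence. Readout = decrease in reporter signal.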
# SMN2 splice enh = SMN2 splice variant enhancement. HEK293 SMN2-luciferase splicing reporter, luminescence, 30-36 h. Potency, µM (highest dose often 46.1 µM), inactives show at the top dose activity change, positive = activation, usual class: activators. 210,000 compounds, 2.8% hits. AID 1458; note: % of control where 0% means no effect; nearly all actives have a fitted effect of over 55% in size
#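 HEK293 cells carry an SMN2 minigene-luciferase reporter in which exon 7 inclusion puts luciferase in frame. Cells were seeded at 2000 cells/well, attached for 10-12 hours, then exposed to compounds for 30-36 hours at 37C before ONE-Glo luminescence.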
# FLuc counter = counter-screen for miR-21 project: firefly luciferase inhibitors or activators; P08659; purified FLuc, Km substrates, luminescence inhibition; Potency, µM (highest dose often 57.5 µM), inactives show at the top dose activity change, negative = inhibition, hits mostly inhibitors; 360,000 compounds, 6.9% hits; AID 588342;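 note: plate controls were vehicle for no effect and reference inhibitor for full effect; nearly all actives have a fitted effect of over 55% in size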
# Target sequence (P08659 whole entry, looked up): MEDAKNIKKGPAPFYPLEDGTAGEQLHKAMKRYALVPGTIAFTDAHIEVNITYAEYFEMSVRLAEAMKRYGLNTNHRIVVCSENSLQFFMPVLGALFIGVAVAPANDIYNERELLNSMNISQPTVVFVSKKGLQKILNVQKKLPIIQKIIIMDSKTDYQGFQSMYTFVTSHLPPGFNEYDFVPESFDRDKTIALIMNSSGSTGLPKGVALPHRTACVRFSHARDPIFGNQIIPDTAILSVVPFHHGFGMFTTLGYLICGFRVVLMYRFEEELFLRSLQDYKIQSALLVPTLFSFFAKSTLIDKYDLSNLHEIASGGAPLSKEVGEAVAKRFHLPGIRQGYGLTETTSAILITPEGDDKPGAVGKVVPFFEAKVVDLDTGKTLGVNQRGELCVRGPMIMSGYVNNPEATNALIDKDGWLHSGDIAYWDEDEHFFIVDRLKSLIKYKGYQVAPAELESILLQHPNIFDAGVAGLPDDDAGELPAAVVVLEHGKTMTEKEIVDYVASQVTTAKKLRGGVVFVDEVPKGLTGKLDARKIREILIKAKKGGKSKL
#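 Biochemical qHTS of compounds, final roughly 60 µM downward over six points, against 10 nM purified firefly luciferase using Km concentrations of substrates (10 uM D-luciferin, 10 uM ATP) in Tris acetate pH 7.5 buffer; luminescence output.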
# Rab9 prom act = activators of Rab9 promoter. Potency, µM (series often up to 9.22 µM), for the others: at the top dose activation, negative = inhibition, usual class: activators. Huh7 Rab9 promoter-luciferase reporter, luminescence, 24 h. 320,000 compounds, 2.8% hits; note: % of control where 0% means no effect; nearly all actives have a fitted effect of over 60% in size
#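 Luminescence read-out: Huh7 cells stably expressing Rab9-luciferase, treated 24 h with compound at 37 °C, then lysed with luciferase reagent for 10 min at ambient before reading.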
# Starred values were filed as active, the others as inactive; ? = inconclusive; . = not tested or not shown; [ ] = dose if it differs, or a comment. Calls come from the whole dose curve; as a rule, active = well fitted curve in the direction sought with a large enough effect; inconclusive = small, poorly fitted or top-dose-only effect, or another doubt; inactive = no such curve, though single readings can be large; an effect the other way counts as inactive or inconclusive. Potency is the fitted concentration of half-maximal effect.
SMILES,ELG1 genotox,NPC1 promoter act,ELG1 repair inh,SMN2 splice enh,FLuc counter,Rab9 prom act
Cc1oc(/N=C/c2ccc3c(c2)OCO3)c(C#N)c1C,?,-3%,?,0%,1.7µM*,13%
CCN(C[C@H]1N[C@@](CC)(C(=O)OC)[C@H]2C(=O)N(Cc3ccccc3)C(=O)[C@@H]12)S(=O)(=O)c1ccc(OC)cc1,-4%,.,?,.,.,.
CC1=NN(c2ccccc2)C(=O)[C@@H]1N=Nc1ccc([As](=O)(O)O)c(O)c1,.,.,.,7%[9.22 µM],.,.
CC1=C(O)C(=O)[C@@H]2O[C@@H]2C1=O,.,.,.,-10%,.,.
O=C(Cc1ccc([N+](=O)[O-])cc1)N1CCN(Cc2ccc3c(c2)OCO3)CC1,-11%,-7%,?,.,5%,-4%
NS(=O)(=O)c1cc(C(=O)OCC(=O)Nc2ccc3[nH]c(=O)[nH]c3c2)ccc1Cl,-1%,-2%,?,.,1%,1%
CCOc1ccc(N(C(C)C(=O)Nc2cc(Cl)ccc2OC)S(C)(=O)=O)cc1 (centres undefined),.,.,.,-47%,6%,.
N#CC(C#N)=NNc1ccc(-n2ccc(C(F)(F)F)n2)cc1,-16%,-35%,?,.,15µM*,-41%
CCOP(=O)(OCC)c1nc(-c2cccc3ccccc23)oc1N1CCCCC1,-5%,-2%,23µM*,-14%,-9%,-2%
Cc1ccc(N2C(=O)NC(=O)/C(=C\c3ccc(N4CCOCC4)cc3)C2=O)cc1,6%,9%,?,10%,-18%,1%
[O-][Br+2]([O-])O,.,.,.,-4%,.,.
COc1ccccc1NC(=O)Oc1cccc(OC(=O)c2ccccc2)c1,-1%,4%,-3%,.,?,-7%
COc1cccc(C(=O)C2CCCN(Cc3ccc(F)cc3)C2)c1 (centres undefined),-1%,-1%,0%,.,8%,-11%
CCCn1c(C(=O)c2ccccc2)nc2ccccc21,0%,0%,6%,-24%,-14%,-3%
Nc1ccccc1C(=O)OCCc1ccccc1,?,1.1µM*,?,14µM*,1.9µM*,0.79µM*
c1ccc2sc(C3(N4CCCC4)CCCCC3)cc2c1,.,.,.,-14%,.,.
COc1ccc(C(=O)Nc2cc(Cl)ccc2C(=O)O)cc1,6%,13%,?,.,15µM*,16%
CC(=O)N1CCN(c2ccc(OCC3CO[C@@](Cn4ccnc4)(c4ccc(Cl)cc4Cl)O3)cc2)CC1 (some centres undefined),.,.,.,-69%,.,.
CC(=O)Nc1ccc(Cc2nc3ccccc3[nH]2)cc1,3%,1%,10%,?,2%,-1%
CC1CCN(CC(=O)c2ccccc2Cl)CC1,?,23%,?,?,11µM*,?
O=NN(c1ccccc1)c1ccccc1,.,.,.,-6%,.,.
O=C(O)[C@@H]1[C@H](C(=O)O)[C@]2(Cl)C(Cl)=C(Cl)[C@@]1(Cl)C2(Cl)Cl,.,.,.,-64%[9.22 µM],.,.
Cc1cc(C(=O)Nc2ccc3c(c2)OCCO3)nn1C(C)(C)C,?,4.5µM*,?,.,7.6µM*,3.5µM*
CCN(CC)C(=O)Oc1ccc2cc(Br)ccc2c1,?,8%,?,2%,21µM*,22%
COc1ccc2nc(NC(=O)CCc3nc(C4=CCN(C)CC4)no3)sc2c1,-3%,-2%,3%,-6%,21µM*,-3%
SMILES,ELG1 genotox,NPC1 promoter act,ELG1 repair inh,SMN2 splice enh,FLuc counter,Rab9 prom act
COc1ccc(-c2coc3cc(OC(=O)N4CCOCC4)ccc3c2=O)cc1,-7%,23%,?,.,24µM*,?
O=C(Nc1ccc(Cl)c(Cl)c1)O/N=C/c1ccncc1,-2%,-4%,2%,?,-14%,0%
COc1cc2c(cc1OC)[C@@H]1C(=O)c3ccc4c(c3O[C@@H]1CO2)C[C@H](C(C)C)O4,-7%,-49%,0.058µM*,.,-2%,-51%
COc1ccc(N2C(=O)CS(=O)C(c3ccccc3)C2=O)cc1 (centres undefined),14%,12%,15%,4%,24µM*,12%
Cc1nccc2c1[nH]c1ccc(Br)cc12,0%,-1%,-7%,.,1%,-2%
CCc1ccc2nc(N3CCC(C(=O)N4CCC5(CC4)OCCO5)CC3)sc2c1,?,0%,?,-83%,9.5µM*,12%
Nc1cc2nc3ccccc3nc2cc1N,11%,?,?,.,19µM*,28%
CCc1nn(CC(=O)N2CCN(Cc3ccc4c(c3)OCO4)CC2)c(=O)c2cc3occc3n12,-9%,-6%,21µM*,-57%,5%,-1%
COCCOC(=O)c1c(N)n(Cc2ccccc2)c2nc3ccccc3nc12,-11%,-1%,18µM*,27%,1%,1%
Cc1ccc(NC(=[OH+])c2cc3ccccc3cc2O)c(C)c1.Cc1ccc(NC(=[OH+])c2cc3ccccc3cc2O)c(C)c1.[Ni],.,.,.,23%[9.22 µM],.,.
CCS(=O)(=O)Nc1ccc(C2=NN(C(=O)c3ccco3)C(c3ccc(Cl)o3)C2)cc1 (centres undefined),-5%,.,?,.,.,.
O=C(COC(=O)c1cccc(NC(=O)c2ccc(Br)cc2)c1)c1ccc(Br)cc1,.,.,.,14%,4.3µM*,.
CC1CC(C)CN(S(=O)(=O)c2ccc3c(c2)oc(=O)n3CC(=O)NCc2cccnc2)C1 (centres undefined),-8%,-3%,3.7µM*,.,-2%,-4%
CCC1C=CC=CC[C@H](C)[C@@H](O)[C@](C)(O)C(=O)[C@@H](C)[C@H](O)[C@@H](C)C(=O)[C@H](C)[C@@H](O)[C@H](C)C=CC(=O)OC2[C@@H](C)C(CC1)OC1(CC[C@@H](C)C(C[C@H](C)O)O1)[C@@H]2C (some centres undefined),-36%,-28%,12µM*,.,4%,-33%
Cc1cc(C)n(-c2ccc(NN=C(C#N)C#N)cc2)n1,-5%,-1%,0%,.,15µM*,-1%
CCCCCCOc1ccc(CN2CCN(CC)CC2)cc1,3.7µM*,4µM*,?,-29%,9.5µM*,2.8µM*
O=C1NC(=O)N(c2ccccc2F)C(=O)/C1=C/c1ccc(Sc2nc3ccccc3[nH]2)o1,1%,1%,2%,3%[1.84 µM],?,-5%
CCN(CC)c1ccc(C=C2C(=O)N(C)C(=S)N(C)C2=O)o1,?,14%,?,?,?,?
O=C(Nc1ccc(Br)cc1)c1cccc(S(=O)(=O)N2CCc3ccccc32)c1,.,.,.,-63%,3%,.
CC(Cl)CCl (centres undefined),.,.,.,9%,.,.
COc1ccc(-c2cc(=NCCC(=O)O)c3cc(C)ccc3o2)cc1,?,?,?,.,13µM*,?
Cc1ccc(OCCOc2cccc(C=C3C(=O)NC(=O)NC3=O)c2)cc1,3%,0.32µM*,?,.,8.5µM*,0.32µM*
CCC(=NCc1cc(OC)cc(OC)c1)c1c(O)n(C2CCCCC2)c(=O)[nH]c1=O,-8%,-5%,16µM*,.,0%,-3%
O=C(CSc1ncnc2c1nnn2-c1ccc(F)cc1)NCC1CCCO1 (centres undefined),1%,-3%,?,-21%,13µM*,4%
C=CCCC#N,.,.,.,1%,.,.
C[C@@]12CCC3C(CCC4=CC(=O)CC[C@]43C)C1CCC2O (some centres undefined),.,.,.,-12%,.,.
